Screening results from PubChem.
gsp agonist – agonists of gsp mutant (McCune-Albright syndrome). gsp mutant cells, cAMP HTRF, 30 min. Potency, µM (series often up to 76.9 µM), without a hit: at the highest dose activation (cAMP increase), most hits filed as activators. actives 0.13% (n = 340,000). AID 624287; active = well fitted activation curve with a large enough effect; inconclusive = small, poorly fitted or top-dose-only effect, or another doubt; inactive = no such curve, though single readings can be large or run the other way; cell line not stated here;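 note: phosphodiesterase inhibitor Ro 20-1724 added with compounds to block cAMP breakdown; potency is the fitted concentration of half-maximal effect; nearly all actives have a fitted effect of over 60% in size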
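Cells in DMEM/10% FBS with G418 were pretreated with compounds in DMSO plus […] (300 uM stock) for 30 min at 37C. cAMP was measured by HTRF (cAMP-d2 plus anti-cAMP antibody-K) after 30 min at room temperature.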
RXFP1 ag – activates the human relaxin receptor RXFP1. HEK293T-RXFP1 cAMP TR-FRET, 30 min; response scale: percent of porcine relaxin response, buffer zero. Potency, µM (doses to about 57.5 µM), inactives show at the highest dose activation, most hits filed as activators. AID 2676. actives 0.3% (n = 370,000). Q9HBX9; active = well fitted activation curve with a large enough effect; inconclusive = small, poorly fitted or top-dose-only effect; note: potency is the fitted concentration of half-maximal effect; % is set by controls: 0 for no effect and ±100 for the full control effect; nearly all actives have a fitted effect of over 60% in size
Target sequence (Q9HBX9 whole entry, looked up): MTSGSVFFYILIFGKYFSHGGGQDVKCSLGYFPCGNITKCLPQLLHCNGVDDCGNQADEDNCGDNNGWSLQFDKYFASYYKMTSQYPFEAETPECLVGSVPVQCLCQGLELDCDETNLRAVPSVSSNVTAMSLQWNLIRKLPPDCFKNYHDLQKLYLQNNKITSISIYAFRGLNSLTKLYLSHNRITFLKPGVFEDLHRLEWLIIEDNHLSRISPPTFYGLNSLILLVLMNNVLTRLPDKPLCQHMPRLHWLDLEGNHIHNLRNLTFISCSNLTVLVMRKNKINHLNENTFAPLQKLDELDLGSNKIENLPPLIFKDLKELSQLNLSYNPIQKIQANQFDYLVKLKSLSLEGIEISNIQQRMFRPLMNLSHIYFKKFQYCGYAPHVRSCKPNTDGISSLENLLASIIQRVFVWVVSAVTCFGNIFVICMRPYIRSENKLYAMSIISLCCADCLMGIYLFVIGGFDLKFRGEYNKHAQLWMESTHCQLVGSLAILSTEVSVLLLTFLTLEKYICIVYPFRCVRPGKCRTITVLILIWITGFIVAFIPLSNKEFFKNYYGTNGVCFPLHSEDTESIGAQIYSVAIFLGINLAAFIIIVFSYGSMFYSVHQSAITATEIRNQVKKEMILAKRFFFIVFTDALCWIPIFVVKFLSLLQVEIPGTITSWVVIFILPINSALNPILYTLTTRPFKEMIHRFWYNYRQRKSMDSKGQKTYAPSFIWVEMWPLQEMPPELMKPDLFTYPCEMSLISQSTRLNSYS
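HEK293T cells stably expressing RXFP1 were pretreated with the PDE4 inhibitor Ro 20174, exposed to compounds for 30 min at 37C, lysed, and cAMP was read by TR-FRET. Data normalized to buffer (basal) and 29 nM porcine relaxin (100%).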
gsp antag – antagonists of gsp mutant (McCune-Albright syndrome); gsp-mutant cells, cAMP HTRF, 30 min; Potency, µM (highest dose often 76.9 µM), without a hit: top-dose activity change, negative = inhibition, usual class: inhibitors; actives 0.4% (n = 340,000); AID 624288; calls by dose curve; cell line not stated here;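 note: intracellular cAMP measured with PDE inhibitor Ro 20-1724 present during compound exposure; potency is the fitted concentration of half-maximal effect; % is set by controls: 0 for no effect and ±100 for the full control effect; nearly all actives have a fitted effect of over 65% in size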
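Measurement of cellular cAMP by homogeneous time-resolved fluorescence following a 30 min compound exposure at 37C. The PDE inhibitor […] was present throughout; the assay buffer was DPBS with 0.05% BSA and 0.005% Tween 20.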
RXFP1 antagonist – antagonists of human relaxin receptor RXFP1. HEK293-RXFP1, relaxin-stimulated cAMP HTRF, 30 min; active compounds read low. activity change, negative = inhibition, % at 57.5 µM. actives 0.59% (n = 350,000). AID 1259400;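 active = activity change of -60% or lower, but not beyond a set lower limit; inconclusive = change between -60% and -40%, or beyond the set limit; inactive = change above -40%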; note: % is set by controls: 0 for no effect and ±100 for the full control effect
The depositor's hits bear a star; u = inconclusive; x = not tested or not shown; [ ] = remark or other dose. Sampled rows, rich in hits. Any-hit rate of the full collection: about 0.9%.

SMILES	gsp agonist	RXFP1 ag	gsp antag	RXFP1 antagonist
COc1ccc(CNC(=O)CCCn2nc(C)n3ccnc3c2=O)cc1	u	u	5%	9
Cc1cc(C)cc(NC(=O)CN2C(=O)CCc3cc(S(=O)(=O)N4CCCCC4)ccc32)c1	x	1%	x	x
Nn1cnc2c([nH]c3ccccc32)c1=O	2%	-1%	4%	1
C/C(N)=C(/C#N)C(=O)CSc1nnc(SCc2ccc(Cl)cc2)s1	2%	5%	u	-9
Cc1nn(S(=O)(=O)c2cccs2)c(C)c1Sc1ccccc1	x	3%	x	x
CC(C)CC(=O)Nc1cccc(C(=O)Nc2ccccc2C(=O)O)c1	12%	1%	32µM*	-17
O=C(C#Cc1ccccc1)c1ccc([N+](=O)[O-])cc1	7%[15.4 µM]	-1%	4%	-61*
COc1ccc(NC(=O)N(Cc2cc3cc(C)ccc3[nH]c2=O)CC2CCCO2)cc1 (centres undefined)	-102%	7%	-7%	8
Cc1ccc(C2CC(c3ccc(Cl)cc3)=NNC2=O)cc1 (centres undefined)	-78%	0%	3%	-22
COc1cccc(C2/C(=C(\O)c3ccc4c(c3)OCCO4)C(=O)C(=O)N2CCCN2CCOCC2)c1OC (centres undefined)	8.9µM*	28%	26%	17
Cc1ccc(/C=N/NC(=O)C(C)Oc2ccccc2[N+](=O)[O-])s1 (centres undefined)	-9%	3%	11µM*	x
O=C(COc1ccccc1O)Nc1ccc(Cl)cc1	18%	-3%	35µM*	5
COc1ccc(NC(=O)Cn2c(=O)n(Cc3ccccc3Cl)c(=O)c3cc(OC)c(OC)cc32)cc1OC	x	25µM*	x	x
Cc1ccc(S(=O)(=O)N2CCCC(C)C2)cc1 (centres undefined)	-14%	0%	-3%	-4
c1ccc2c(c1)ncn2CCCOc1ccc2c(c1)CCC2	-18%	1%	28µM*	12
COc1ccc(NC(=O)c2cc3c(-c4ccccc4F)nn(C)c3s2)c(OC)c1	x	3%	x	-9
O=C(/C=C/c1ccc(Cl)c([N+](=O)[O-])c1)Nc1cccc(NC(=O)c2ccco2)c1	20%	5%	35µM*	-35
COc1ccc(NC(=O)Cc2csc(C)n2)cc1	x	1%	x	-3
COc1ccc(NC(=O)c2nc(S(=O)(=O)Cc3ccc(C)cc3)ncc2Cl)cc1	x	3%	x	-118*
Cc1ccn2c(c1)nc(=O)c1cc(S(=O)(=O)N3CCOCC3)ccc12	u	6%	6%	-30
CN(C)c1nc(-c2cn(CCC#N)c3ccccc23)cs1	-11%[15.4 µM]	1%	u	-82*
COc1ccc(C)cc1NC(=O)CCS(=O)(=O)c1ccc2c(c1)CC(=O)N2C	x	1%	x	x
CC1CCCCN1C(=O)CSc1nc2ccccc2nc1Cc1ccccc1 (centres undefined)	x	29%	x	-4
COc1ccccc1NC(=O)c1ccc2c(Cl)c3c(nc2c1)CCCC3	x	2%	x	x
COc1ccccc1-c1c(C)nn2c(N3CCCCCC3)cc(C)nc12	1%	3%	35µM*	x
SMILES	gsp agonist	RXFP1 ag	gsp antag	RXFP1 antagonist
COC(=O)c1sc(S(=O)(=O)N2CC(C)OC(C)C2)c(C(=O)OC)c1C (centres undefined)	-22%	-1%	4%	1
CCN1CCN(C(=O)Cn2ncc3c4ccccc4n(Cc4ccccc4)c3c2=O)CC1	x	5%	x	-6
CC1CC(C)CN(C(=O)CCCn2c(=S)[nH]c3ccccc3c2=O)C1 (centres undefined)	-8%	0%	-1%	-97*
Clc1ccccc1/C=C/C=N/Nc1nc(N2CCOCC2)nc(N2CCOCC2)n1	-7%[15.4 µM]	-1%	13µM*	-23
CCCCC(=O)O[C@]1(C(=O)CO)[C@@H](C)C[C@H]2[C@@H]3CCC4=CC(=O)C=C[C@]4(C)[C@@]3(F)[C@@H](O)C[C@@]21C	x	x	x	-9
O=C(Nc1nc(-c2nc3ccccc3s2)cs1)C1COc2ccccc2O1 (centres undefined)	11µM*	21%	-22%	x
Cc1cc(C)cc(NC(=O)CSc2nnc(CNC(=O)c3c(F)cccc3Cl)o2)c1	x	3%	x	-9
CCN[C@@H]1C[C@H](N)[C@@H](OC2OC(CN)=CCC2N)[C@H](O)[C@H]1O[C@H]1OC[C@](C)(O)[C@H](NC)[C@H]1O (some centres undefined)	x	x	x	15
CC(NCc1ccc2c(c1)OCO2)c1ccccc1 (centres undefined)	8%	-3%	9%	5
COCCn1cc(-c2csc(N)n2)c2ccccc21	-32%	-1%	1%	1
S=c1nc[nH]c2c1[nH]c1ccccc12	13µM*	7.1µM*	55%	19
FC(F)(F)c1nc(N2CCCC2)ncc1-c1nnnn1-c1ccccc1	-35%	1%	35µM*	22
COc1ccc(/C=N\NC(=O)c2ccccc2Cl)cc1COc1c(F)c(F)c(F)c(F)c1F	18%[15.4 µM]	0%	-15%	-13
O=C(CCNS(=O)(=O)c1ccc(OC(F)(F)F)cc1)Nc1cccc(S(=O)(=O)N2CCCC2)c1	5%	x	u	2
O=C(COC(=O)CNC(=O)c1ccc(Cl)cc1Cl)NC1CCCCCCC1	-4%[15.4 µM]	0%	8%	-61*
CCOc1ccccc1NC(=O)CSc1nc2c(sc3ccccc32)c(=O)n1CCCC(=O)NC1CCCC1	x	1%	x	1
CCOC(=O)C1CCN(c2ncnc3nc[nH]c23)CC1	-35%	4%	-4%	x
Cc1ccc(CN(C)CC(=O)Nc2ccc3c(c2)CCC3)cc1	26%	0%	-5%	-64*
COCCCNC(=O)c1ccc(OC)c(OC2CCN(C(C)C)CC2)c1	20%	2%	50µM*	1
O=C1C(Cl)=C(NCCCO)C(=O)c2ccccc21	-25%	0%	-24%	8
C#C[C@]1(O)CCC2C3CCC4=CC(=O)CC[C@@H]4C3CC[C@@]21C (some centres undefined)	x	3%	-6%	x
O=C(Nc1ccncc1)c1ccc2c(c1)C(=O)N(C1CCCCC1)C2=O	-38%	0%	22µM*	-11
COc1ccc(NC(=O)c2nnn(CC(=O)Nc3ccccc3OC)c2N)c(OC)c1	-10%	6%	9%	-102*
Cc1ccc(CNC(=O)C2CCC(CNS(=O)(=O)c3ccc(C)cc3)CC2)cc1 (centres undefined)	x	2%	x	-4
CCOC(=O)c1nnn(-c2nonc2N)c1CN1CCCC1	-58%	-2%	50µM*	8
O=C1C2CCCN2C(c2ccc(Br)cc2)N1c1ccc(F)cc1 (centres undefined)	-5%	1%	50µM*	x
O=C1c2cccc(NCCCNCCO)c2C(=O)c2cccc(NCCCNCCO)c21	-3%	x	40µM*	u
CC1=NOC(=O)/C1=C\c1ccc(-c2ccc(Br)cc2)o1	4µM*	19%	-4%	-25
CCOC(=O)COc1ccc2nsnc2c1Cl	0%	6%	u	-8
